Anthrax LF inh2 = anthrax lethal factor protease inhibition; P15917; multiplex microsphere protease cleavage assay, LF; inhibition, % at 10 µM; hit rate 0.12% among 360,000; AID 588501; further: plate controls were buffer without enzyme for full effect and enzyme alone for no effect
Target sequence (P15917 whole entry, looked up): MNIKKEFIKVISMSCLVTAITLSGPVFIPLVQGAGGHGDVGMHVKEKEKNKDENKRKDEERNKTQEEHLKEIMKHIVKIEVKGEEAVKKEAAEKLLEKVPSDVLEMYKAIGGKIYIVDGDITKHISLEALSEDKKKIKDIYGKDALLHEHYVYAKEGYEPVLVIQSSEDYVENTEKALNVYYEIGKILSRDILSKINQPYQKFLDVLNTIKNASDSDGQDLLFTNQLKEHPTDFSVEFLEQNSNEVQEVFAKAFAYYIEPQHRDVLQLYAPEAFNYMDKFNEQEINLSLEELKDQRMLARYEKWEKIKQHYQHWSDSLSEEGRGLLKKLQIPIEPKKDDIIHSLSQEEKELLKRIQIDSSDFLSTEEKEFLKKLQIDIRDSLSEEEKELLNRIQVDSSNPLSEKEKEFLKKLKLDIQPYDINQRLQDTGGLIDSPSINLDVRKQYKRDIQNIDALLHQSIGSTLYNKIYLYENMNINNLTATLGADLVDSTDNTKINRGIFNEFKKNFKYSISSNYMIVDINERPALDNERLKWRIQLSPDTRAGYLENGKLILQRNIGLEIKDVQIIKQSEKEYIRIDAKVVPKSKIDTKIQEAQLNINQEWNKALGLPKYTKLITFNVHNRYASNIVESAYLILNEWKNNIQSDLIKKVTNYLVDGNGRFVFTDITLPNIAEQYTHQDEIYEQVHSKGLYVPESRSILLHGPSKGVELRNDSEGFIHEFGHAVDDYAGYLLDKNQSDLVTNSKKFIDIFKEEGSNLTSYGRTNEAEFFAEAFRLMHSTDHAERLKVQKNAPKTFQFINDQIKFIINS
SARS 3CLpro inh = SARS-CoV 3CLpro protease inhibition. P0C6X7. recombinant SARS-CoV 3CLpro, quenched FRET peptide cleavage. inhibition, % at 6 µM. hit rate 0.14% among 290,000. AID 1706; in the data active means inhibition above about 12%
BoNT-F LC inh = BoNT F light chain protease inhibition; Multiplex microsphere protease cleavage assay, flow cytometry; inhibition, % at 10 µM; hit rate 0.22% among 360,000; in the data active means inhibition above about 35%, passing the limit was not always enough; inconclusive means no clear call, values can overlap the other calls; further: plate controls were buffer without enzyme for full effect and enzyme alone for no effect
Bead autofluor = compound fluorescence in toxin protease inhibitor counterscreen. compound autofluorescence counterscreen, microsphere flow cytometry; hits give high values. fluorescence intensity (concentration not given with the values). hit rate 3.1% among 360,000. AID 624483; in the data active means fluorescence intensity above about 16000; inconclusive means no clear call, values can overlap the other calls
BoNT A protease = BoNT A light chain protease inhibition. multiplex microsphere protease substrate cleavage, flow cytometry. hit rate 0.17% among 360,000. inhibition, % at 10 µM; further: plate controls were buffer without enzyme for full effect and enzyme alone for no effect
Active calls of the source: *; ? = inconclusive; / = not tested or not shown. A selection: hits, their analogues and other compounds. The true share with any hit is near 3.5%. Unless noted, no stated cut-off is given here; in the data, active means inhibition above about 30%; inconclusive means no clear call, values can overlap the other calls; inactive means below that.

SMILES	Anthrax LF inh2	SARS 3CLpro inh	BoNT-F LC inh	Bead autofluor	BoNT A protease
N#C/C(=C\Nc1ccc2cn[nH]c2c1)c1nc(-c2ccccc2)cs1	-1	7	1	4094	0
COc1ccc(-c2cc(C(=O)NC3CCCC3)no2)cc1	-1	1	14	5791	3
Cc1cc(C)c(C(=O)NC2CC(C)(C)Cc3c2cnn3-c2ccccc2)o1 (centres undefined)	-3	2	1	5669	0
Cc1ccccc1-n1nc(C)c2cc(C(=O)N3CCOCC3)sc21	-1	6	1	23082*	?
COc1ccc(NC(C)=O)cc1NC(=O)CN1CCN(S(=O)(=O)c2ccc(C(C)C)cc2)CC1	-2	0	-7	2221	0
COc1ccc(CC(=O)n2nc(-c3ccc(Cl)cc3)nc2NCc2ccco2)cc1	-5	3	-6	24639*	?
COc1cc(NC(=O)COn2nnc3ccc(S(C)(=O)=O)cc32)cc(OC)c1	1	6	0	3948	0
Cc1ccccc1-n1c(SCC(=O)N(C)C2CCS(=O)(=O)C2)nnc1-c1ccncc1 (centres undefined)	-2	2	2	4561	0
O=S(=O)(/N=C(\Sc1ccccc1)c1ccccc1)c1ccc(Cl)cc1	-5	0	-19	12569	-1
CCCc1cc(=O)n2[nH]c(C)nc2n1	-2	-1	-3	24470*	-2
CCOC(=O)Nc1c(C)n(C)n(-c2ccccc2)c1=O	-12	/	10	19722*	12
COc1ccc(N2C(C(C)=O)=NN(c3ccccc3)C2c2cccs2)cc1 (centres undefined)	2	4	0	2649	4
COc1ccc(/C=C/C=N/NC(=O)COc2ccc(OC)cc2)cc1	0	-2	-7	2165	0
Cc1cc(C)n(Cc2ccc(NC(=O)c3nn(C)cc3[N+](=O)[O-])cc2)n1	-11	-5	1	22583*	2
Nc1nc(Cn2nnc(-c3ccccc3Cl)n2)nc(N2CCOCC2)n1	-4	-1	-4	23188*	?
COC(=O)CNC(=O)c1c(-c2ccccc2Cl)noc1C	1	-2	-1	2239	0
COc1nc(OC)nc(N2CCC(C(=O)NCc3ccco3)CC2)n1	0	0	2	19494*	2
COc1ccccc1-c1cc(C(=O)Nc2c(C)n(C)n(-c3ccccc3)c2=O)no1	-3	2	0	16484*	?
CC(C)CCC(C)N=Cc1c(O)n(Cc2ccccc2)c(=O)c2ccccc12 (centres undefined)	-6	5	-6	2898	-1
COCCNC(=O)COC(=O)/C=C/c1cnc2ccccc2n1	-9	4	9	17342*	8
CCN1/C(=C/c2ccc3cc(C)ccc3[n+]2CC)Sc2ccccc21	22	-19	-28	6257	78*
COc1ccc(OC)c(-c2cc(C(=O)NCCCn3ccnc3)no2)c1	-7	0	-4	24152*	-3
CCOC(=O)N1CCC(NC(=O)c2cc(S(=O)(=O)N3CCOCC3)ccc2F)CC1	1	-6	0	20906*	-1
Cc1ccccc1Cn1nnc2c1C(=O)c1ccccc1C2=O	1	-3	-5	?	0
CCOC(=O)C1CCCN(C(=O)CN2C(=O)c3ccccc3S2(=O)=O)C1 (centres undefined)	1	/	-3	3773	0
SMILES	Anthrax LF inh2	SARS 3CLpro inh	BoNT-F LC inh	Bead autofluor	BoNT A protease
COc1cccc(/C=N/n2c(CO)nc3ccccc32)c1OC	1	0	6	21345*	?
CN1/C(=C/c2cccc[n+]2CCO)Sc2ccccc21	3	-1	-24	4024	-3
CN(C)CCCNS(=O)(=O)c1cc(Cl)c(Cl)cc1Cl	5	3	?	3786	?
COC(=O)c1ccc(NC(=O)c2cccc(Cl)c2)o1	-3	-2	-4	23122*	-1
CCOc1ccc(S(=O)(=O)N2CCN(S(=O)(=O)c3ccc(OCC)cc3)C(C)C2)cc1 (centres undefined)	-5	-6	-2	17504*	-2
COC(=O)CC1COc2ccccc2N1C(=O)c1ccc(Cl)cc1 (centres undefined)	-7	-3	-1	23189*	-2
CO/N=C(\c1ccccc1)c1cccnc1	-1	0	56*	4201	0
Cc1cc(OCC(=O)OCC(=O)N2CCCc3ccccc32)ccc1Cl	-3	/	5	3877	0
O=c1nc2ccccc2c2n1CC(CN1CCN(c3cccc(Cl)c3)CC1)N2 (centres undefined)	-2	1	-6	17652*	-7
Cc1[nH]c(=S)c(C#N)c(C)c1Cc1ccccc1	1	3	12	5611	2
COc1cccc(/C=C/C(=O)OCC(=O)c2c[nH]c3ccccc23)c1OC	15	0	-9	4789	39*
CCOC(=O)/C(=C/C=C1\Sc2cc(C)c(C)cc2N1CC)C(C)=O	23	-4	20	16482*	40*
NC(c1csc(Nc2cnccn2)n1)C1CCCCC1 (centres undefined)	-3	/	-1	2966	0
O=S(=O)(NCC1CCCO1)c1ccc(Cl)c(C(F)(F)F)c1 (centres undefined)	-1	2	4	21968*	?
CCC(=O)Nc1nc(C)c(Oc2ccccc2)c(=O)[nH]1	0	1	-2	2361	0
Cc1cccc(C)c1Nc1nnc(SCc2cc([N+](=O)[O-])cc3c2OCOC3)s1	-4	4	15	16667*	15
CCOC(=O)c1cnc(-n2nc(C)cc2C)nc1N1CCOCC1	-3	-3	0	23062*	0
O=S(=O)(Nc1cccnc1Cl)c1ccc2c(c1)OCCO2	-2	4	-3	16615*	?
CCN(CC)c1ccc(/C=N/n2nnnc2N)c(O)c1	-5	-5	-4	22051*	3
O=C(CN1CCCCC1)N/N=C/c1ccc(Cl)cc1	/	-3	/	/	/
O=C(NCc1ccccc1)N1CCn2c(nc3ccccc32)C1	-3	-5	0	19281*	2
CCSc1nnc([C@@H](N)Cc2ccccc2)o1	-1	3	-5	21095*	-4
NC(N)=NN=C1c2ccccc2-c2ccccc21	49*	-2	82*	8153	2
Cc1ccc(C(=O)c2c3ccc(C(F)(F)F)cc3[n+]([O-])n2CCCC(N)=O)cc1	2	/	-3	3860	0
CCCOc1ccc(C2C(=O)N(C3CCCCC3)CC(=O)N2CCCOCC)cc1OC (centres undefined)	-4	-2	-1	22919*	1
SMILES	Anthrax LF inh2	SARS 3CLpro inh	BoNT-F LC inh	Bead autofluor	BoNT A protease
O=C(COC(=O)/C=C/c1ccccc1Cl)Nc1cccnc1Cl	-1	/	-3	3442	0
Cc1cc2nc(-c3cccc(Br)c3)c(Cc3ccccc3)n2c(C)c1Br	-2	/	-9	6229	1
O=C(NN1C(=O)/C(=C/c2cccnc2)SC1=S)C(c1ccccc1)c1ccccc1	-2	1	-2	21106*	-1
CSc1nc(S(=O)(=O)c2ccc(C)cc2)c(N2CCOCC2)s1	0	/	-13	2916	0
CCCCN(CCNP(=O)(OCC)OCC)CP(=O)(OCC)OCC	2	2	1	4263	0
CCOC(=O)CNC(=O)N1CCc2ccc(NC(=O)c3ccccc3Cl)cc2C1	3	3	?	3891	?
Cn1c(=O)c2c(ncn2CC(=O)OCC(=O)c2ccc(Cl)cc2)n(C)c1=O	0	/	-1	5100	0
